Inconclusive results are not listed. A number with no mark means an inactive call. Calls come from the whole dose curve; as a rule, active = well fitted inhibition curve with a large enough effect; inconclusive = small, poorly fitted or top-dose-only effect; inactive = flat fitted curve, though single readings scatter.
system: not listed separately; test: qHTS profiling for inhibitors of Plasmodium falciparum proliferation (AID 504749);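 note: 0% = DMSO vehicle and full inhibition = artemisinin control; nearly all actives have a fitted effect of over 60% in size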; details: P. falciparum in erythrocytes, SYBR Green DNA, 72 h; at 28.7 µM (top of the series); parasite line A
Method in brief: (§1)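 Fluorescence of SYBR Green-bound parasite DNA, read at 485/535 nm, served as the growth measure. Infected erythrocytes were cultured with compound 72 h; artemisinin (0.29 uM) and DMSO wells defined the normalization range.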

Compound | activity, negative = inhibition
COCC(=O)Nc1cc(Sc2ccccc2)ccc1N=C(NC(=O)OC)NC(=O)OC | 17.1%
CN(C)CCCN1c2ccccc2C(C)(C)c2ccccc21 | -5.82%
C[C@H]1C[C@H]2[C@@H]3CCC4=CC(=O)C=C[C@]4(C)[C@@]3(F)[C@@H](O)C[C@]2(C)[C@@]1(O)C(=O)CO | 15.5%
CC1(C)C(C=C(Cl)Cl)C1C(=O)OCc1cccc(Oc2ccccc2)c1 (stereo not given) | -2.63%
COC(=O)CCC(=O)CN | 6.69%

same assay, conditions: P. falciparum in erythrocytes, SYBR Green DNA, 72 h; at 28.7 µM (top of the series); parasite line B

Compound | activity, negative = inhibition
COCC(=O)Nc1cc(Sc2ccccc2)ccc1N=C(NC(=O)OC)NC(=O)OC | 26.6%
CN(C)CCCN1c2ccccc2C(C)(C)c2ccccc21 | -11.4%
C[C@H]1C[C@H]2[C@@H]3CCC4=CC(=O)C=C[C@]4(C)[C@@]3(F)[C@@H](O)C[C@]2(C)[C@@]1(O)C(=O)CO | 5.52%
CC1(C)C(C=C(Cl)Cl)C1C(=O)OCc1cccc(Oc2ccccc2)c1 (stereo not given) | -6.77%
COC(=O)CCC(=O)CN | 8.06%

system: 3D7; test: as above; details: P. falciparum in erythrocytes, SYBR Green DNA, 72 h; series mostly up to 28.7 µM; activity, negative = inhibition: at the top concentration
Method in brief: as §1

Compound | activity, negative = inhibition
COCC(=O)Nc1cc(Sc2ccccc2)ccc1N=C(NC(=O)OC)NC(=O)OC | -14.9%
CN(C)CCCN1c2ccccc2C(C)(C)c2ccccc21 | -6.2%
C[C@H]1C[C@H]2[C@@H]3CCC4=CC(=O)C=C[C@]4(C)[C@@]3(F)[C@@H](O)C[C@]2(C)[C@@]1(O)C(=O)CO | 0.237%
CC1(C)C(C=C(Cl)Cl)C1C(=O)OCc1cccc(Oc2ccccc2)c1 (stereo not given) | -21.9%
COC(=O)CCC(=O)CN | -3.43%

Reference: PubChem BioAssay (NCATS)
